A number with no mark means an inactive call. The source made the active and inactive calls.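 The calls were made as follows, unless noted: active = mean inhibition over 43.08%, the solvent-only control mean plus 3 SD; inactive = the rest.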
Key:
[1] = molecular target: Nuclear receptor coactivator 3 (Homo sapiens) (UniProt Q9Y6Q9); experiment: SRC3 coactivator transcriptional activity inhibitors, confirmation, cell-based, luminescence, quadruplicate (AID 588792); conditions: HEK293 GAL4-SRC3 luciferase reporter, at 3.6 µM, stronger effect = higher value;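 also: 0% = DMSO treated cells and 100% = gossypol at 36 µM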
[2] = test system: transactivating tegument protein VP16 (Human herpesvirus 1), Gal4-VP16 luciferase reporter; experiment: VP16 transactivation inhibitors, counter-screen for SRC3 inhibitor project, cell-based, luminescence, high throughput (AID 588794; in the data active = inhibition above about 30%); conditions: mammalian cells, VP16-driven luciferase reporter luminescence; at 3.6 µM; stronger effect = higher value

Chain of Nuclear receptor coactivator 3 (Homo sapiens) (Q9Y6Q9 whole entry, looked up, the tested form may be a part): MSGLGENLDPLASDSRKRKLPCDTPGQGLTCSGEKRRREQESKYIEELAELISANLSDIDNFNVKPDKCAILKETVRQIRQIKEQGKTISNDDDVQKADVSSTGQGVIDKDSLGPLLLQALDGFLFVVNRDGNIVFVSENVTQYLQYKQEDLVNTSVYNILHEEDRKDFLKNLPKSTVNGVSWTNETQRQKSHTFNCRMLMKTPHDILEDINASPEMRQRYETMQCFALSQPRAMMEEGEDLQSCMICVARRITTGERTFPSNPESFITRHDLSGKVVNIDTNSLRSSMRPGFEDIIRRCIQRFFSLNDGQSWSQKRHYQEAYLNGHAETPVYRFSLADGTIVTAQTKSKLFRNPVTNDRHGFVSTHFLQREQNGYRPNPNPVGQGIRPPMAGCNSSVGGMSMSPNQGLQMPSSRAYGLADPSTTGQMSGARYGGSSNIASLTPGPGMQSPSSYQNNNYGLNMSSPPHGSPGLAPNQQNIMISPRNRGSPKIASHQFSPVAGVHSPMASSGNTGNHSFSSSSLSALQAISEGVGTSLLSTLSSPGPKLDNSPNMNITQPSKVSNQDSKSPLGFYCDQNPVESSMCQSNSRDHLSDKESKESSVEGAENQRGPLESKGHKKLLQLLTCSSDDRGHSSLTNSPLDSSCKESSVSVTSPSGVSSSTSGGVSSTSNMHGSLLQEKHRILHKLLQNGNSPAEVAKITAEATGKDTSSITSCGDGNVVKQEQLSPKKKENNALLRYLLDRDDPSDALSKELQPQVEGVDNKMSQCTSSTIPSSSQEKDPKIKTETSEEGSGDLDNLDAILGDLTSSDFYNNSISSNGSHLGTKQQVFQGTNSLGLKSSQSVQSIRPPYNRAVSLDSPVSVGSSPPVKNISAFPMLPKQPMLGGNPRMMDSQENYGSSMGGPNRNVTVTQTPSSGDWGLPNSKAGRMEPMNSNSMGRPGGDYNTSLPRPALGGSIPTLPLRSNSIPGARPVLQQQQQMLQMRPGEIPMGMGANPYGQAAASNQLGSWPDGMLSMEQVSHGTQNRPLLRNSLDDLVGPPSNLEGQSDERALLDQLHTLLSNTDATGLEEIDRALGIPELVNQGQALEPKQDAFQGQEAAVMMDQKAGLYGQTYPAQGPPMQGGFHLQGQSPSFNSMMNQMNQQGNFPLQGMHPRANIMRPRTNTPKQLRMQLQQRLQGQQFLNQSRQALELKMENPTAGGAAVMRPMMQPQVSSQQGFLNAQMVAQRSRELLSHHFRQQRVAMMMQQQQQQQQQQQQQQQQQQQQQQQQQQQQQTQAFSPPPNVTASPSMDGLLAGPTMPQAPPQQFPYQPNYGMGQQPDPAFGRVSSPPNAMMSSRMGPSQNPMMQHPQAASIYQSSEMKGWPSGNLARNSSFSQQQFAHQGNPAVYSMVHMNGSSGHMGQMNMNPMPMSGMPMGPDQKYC

Compound | inhibition [1] | inhibition [2]
CCCc1[nH]nc2c1C(c1ccc(Br)s1)C(C#N)=C(N)O2 (stereo unspecified) | 8.21% | 25.7%
CCCCCCCOC(=O)C[N+](C)(C)CCOC1CC2CCC1(C)C2(C)C (stereo unspecified) | -17.6% | 9.62%
COc1ccccc1N1CCN(C(=O)CSc2nnc3n2C(C)(C)Cc2ccccc2-3)CC1 | -10.1% | 27.2%
Cc1nc(Nc2nc(CSc3nc4ccccc4[nH]3)cc(=O)[nH]2)nc2ccccc12 | -5.42% | 3.35%
O=C(Nc1ccc2c(c1)CCC2)C1CCN(c2c3c(nc4ncnn24)CCC3)CC1 | 13.5% | 13.2%
CCCn1nc(C(=O)NCC2COc3ccccc3O2)c2ccccc2c1=O (stereo unspecified) | 9.61% | 3.2%
O=c1cc(CNc2cc(C(F)(F)F)cc(C(F)(F)F)c2)nc2sccn12 | 4.27% | 3.94%
Fc1ccc(-c2noc(C3CCN(Cc4cccnc4)CC3)n2)cc1 | -4.45% | 6.14%
Cn1nc(C(F)(F)F)cc1C(=O)Nc1ccc(Cl)cc1 | 4.63% | 8.1%
CC(=O)c1c(C)[nH]c(C(=O)OCC(=O)Nc2c(C)cccc2C)c1C | 16.8% | 13.5%
Cc1[nH]c2ccccc2c1C(=O)CN1C(=O)NC2(CC(C)CC(C)(C)C2)C1=O (stereo unspecified) | 11.9% | -5.15%
CC(C)COc1ccc(C(=O)Nc2sc3c(c2C(=O)O)CC(C)(C)OC3)cc1 | 45.4% (active) | 68.5% (active)
COc1ccc(N/N=C/c2c(C(=O)O)ccc3ccccc23)cc1 | 31.2% | 36.5% (active)

From PubChem BioAssay
